A selection: hits, their analogues and other compounds. The true share with any hit is near 4.6%.
tim23-1 inh: growth inhibitors of tim23-1 mutant yeast, primary screen, luminescence, uHTS; S. cerevisiae tim23-1 growth, BacTiter-Glo luminescence, 24 h; inhibition, % at 20 µM; 1.3% of 330,000 active; AID 463212, 2010;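 active = growth inhibition of the mutant yeast at or above 50%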;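 also: temperature-sensitive mutant grown at 25 °C; plate controls were DMSO-treated mutant yeast for no effect and medium wells lacking yeast for full effect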
SKKanGAS inh: S. pyogenes SKKanGAS growth inhibitors in kanamycin, primary screen, streptokinase expression inhibitor project, SKKanGAS strain, BacTiter-Glo luminescence; 6 h; inhibition, % at 7.5 µM; 1.3% of 300,000 active;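 active = mean replicate score, as percent of positive control median, at least 50; inconclusive = mean below 50 but one replicate at or above 50; inactive = mean and every replicate below 50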;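 also: strain carries kanamycin resistance gene driven by streptokinase promoter and grows in 40 µg/ml kanamycin; loss of luminescence reflects streptokinase promoter inhibition or plain growth inhibition; 0% = median of DMSO wells and 100% = positive control at its reference dose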
tim10-1 inh: growth inhibitors of tim10-1 mutant yeast, primary screen, luminescence, uHTS; S. cerevisiae tim10-1 ts strain growth, BacTiter-Glo, 24 h; inhibition, % at 20 µM; 2.2% of 330,000 active; AID 463190, 2010;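 active = inhibition of at least 40%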;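 also: mutant grown at 25 °C; 0% = DMSO wells with yeast and 100% = wells holding no yeast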
V-ATPase pHluor: regulators of yeast V-ATPase proton pumping, primary screen, pHLuorin cytosolic pH fluorescence | S. cerevisiae | response, % at 10 µM | 0.37% of 350,000 active | AID 504577, 2011; in the data active = response mostly above about 7.3%, no sharp cut-off; inactive = mostly below about 5.4%; also: actives read high
TIM10 inh: growth inhibitors of isogenic TIM10 control yeast, primary screen, counter-screen for tim10-1 yeast inhibitor project, luminescence, uHTS. S. cerevisiae TIM10 strain growth, BacTiter-Glo luminescence, 24 h. inhibition, % at 10 µM. 1.4% of 330,000 active;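 active = inhibition of 40% or more at the single tested concentration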;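 also: wild-type TIM10 isogenic control strain grown at permissive 25 °C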
PfHsp90 set2: growth inhibition of PfHsp90-expressing yeast, primary screen, antimalarial PfHsp90 inhibitor project, S. cerevisiae, BacTiter-Glo luminescence, single point, set 2. BacTiter-Glo ATP, 48 h; yeast lacking PDR1 and PDR3 efflux regulators. inhibition, % at 9.4 µM. 0.32% of 310,000 active. AID 504621, 2011;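 active = every replicate shows inhibition above about 80%, whatever the replicate mean, limit read from the data; inconclusive = mean inhibition reaches the set limit but some replicate falls short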;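 also: 0% = DMSO neutral controls and 100% = 20 µM radicicol positive controls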
tim10-1 conf: growth inhibitors of tim10-1 mutant yeast, confirmation, single concentration, luminescence, S. cerevisiae | shares compounds with tim10-1 inh | AID 463213, 2010 | inhibition, % at 20 µM | S. cerevisiae tim10-1 ts strain growth, BacTiter-Glo, 24 h | 56% of 7,400 active;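 active = inhibition of yeast growth at or above a set limit in either of two repeat tests at 20 µM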;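 also: tim10-1 mutant grown at permissive 25 °C to find synthetic lethal compounds; 0% = DMSO yeast wells and 100% = medium wells without yeast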
TIM10 conf: growth inhibitors of wild-type TIM10 yeast, confirmation, counter-screen for tim10-1 synthetic lethality project, single concentration, luminescence, S. cerevisiae | shares compounds with TIM10 inh | S. cerevisiae tim10 strain growth, BacTiter-Glo luminescence, 24 h | inhibition, % at 10 µM | 63% of 4,600 active;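 active = inhibition of yeast growth at or above a set limit in either of two replicates at 10 µM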;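 also: this counterscreen used the strain with wild-type TIM10; 0% = yeast with DMSO and 100% = medium wells lacking yeast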
tim23-1 conf: tim23-1 mutant yeast growth inhibitors, confirmation, luminescence, single concentration | 83% of 4,400 active | inhibition, % at 20 µM | S. cerevisiae tim23-1 growth, BacTiter-Glo luminescence, 24 h | AID 463218, 2010 | shares compounds with tim23-1 inh;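 active = inhibition above about 39% in either of two replicate wells at 20 µM, limit read from the data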;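 also: temperature-sensitive tim23-1 mutant grown at 25 °C; 0% = DMSO wells with yeast and 100% = medium wells without yeast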
The depositor's hits bear a star; ? = inconclusive; · = no result given.

SMILES	tim23-1 inh	SKKanGAS inh	tim10-1 inh	V-ATPase pHluor	TIM10 inh	PfHsp90 set2	tim10-1 conf	TIM10 conf	tim23-1 conf
CCOC(=O)c1nnc(-c2cccs2)nc1NC(C)C	55.4*	-8.7	46.6*	2.2	22.6	2.8	41.9*	·	44.0*
CC(C)COC(=O)C(C#N)c1nc2ccccc2nc1N1CCN(Cc2ccccc2)CC1 (stereo not drawn)	51.4*	20.2	42.1*	-0.2	39.4	-9.9	11.8	·	21.2
Cc1ccnc(NC(=O)c2ccc([N+](=O)[O-])o2)c1	60.7*	16.8	64.4*	10.5	54.6*	-24.3	59.2*	3.0	75.8*
CC(C)(C)NC(=O)C(c1ccc(O)cc1)N(Cc1ccco1)C(=O)CCC(=O)Nc1ccccn1 (stereo not drawn)	-4.5	1.3	6.4	7.4	-8.8	-21.4	·	·	·
Cc1ccc(NC(=O)CCC(=O)NNC(=O)Nc2cccc(Cl)c2)c(C)c1	-6.3	-2.8	-3.7	0.2	9.3	6.3	·	·	·
O=C(N/N=C/c1c(O)n(Cc2ccccc2)c(=O)c2ccccc12)c1cccnc1	7.4	47.9	27.0	3.7	7.6	-20.5	·	·	·
O=C1Nc2ccc(Cl)cc2/C1=C/C1CC=CCC1 (stereo not drawn)	64.4*	-4.8	77.6*	8.2	59.1*	31.5	87.0*	19.2	65.1*
O=C(CS(=O)c1ccc(C(F)(F)F)cc1[N+](=O)[O-])Oc1ccc(Cl)cc1 (stereo not drawn)	70.4*	-5.3	46.7*	0.8	54.9*	-7.4	47.1*	36.1*	67.5*
Cc1ccc(-n2ncc3c2CCCC3NC(=O)c2ccoc2)cc1C (stereo not drawn)	25.5	-2.1	26.2	1.2	14.9	13.7	·	·	·
O=C(Nc1ccc(OCC(=O)N2CCC(Cc3ccccc3)CC2)cc1)c1ccco1	71.7*	8.1	59.2*	-5.3	68.0*	16.0	60.0*	42.8*	78.5*
CCCOc1ccccc1/C=C(\C#N)C(=O)Nc1cccnc1	84.9*	3.9	73.4*	1.8	53.7*	2.0	48.1*	46.1*	70.9*
COc1cc(Cn2nnc3ccccc32)cc(Br)c1O	25.7	-10.3	11.6	0.8	12.0	10.9	·	·	·
CCNC(=O)C12CCC(C)(C(=O)O1)C2(C)C (stereo not drawn)	9.3	-5.0	13.0	-0.9	-4.2	·	·	·	·
CCCN(CCC)S(=O)(=O)c1ccc(C(=O)Nc2nc(-c3ccccc3)c(C(=O)OCC)s2)cc1	-3.7	19.8	-0.3	-0.7	2.6	5.4	·	·	·
CC1CCCC(C)N1C(=O)COC(=O)c1ccccc1O (stereo not drawn)	10.2	·	4.0	-1.4	4.1	-0.6	·	·	·
Cc1ccc(OCC(=O)OCC(=O)NC2CCS(=O)(=O)C2)cc1C (stereo not drawn)	·	·	·	-1.0	·	·	·	·	·
COC(=O)c1cc(C)[nH]c2c(C)cc3nc4ccccc4c3c12	59.3*	9.1	50.4*	-34.4	23.9	-7.8	42.1*	·	-17.1
Cc1nn(-c2ccccc2)c(C)c1/C=N/Nc1nc2ccccc2[nH]1	51.8*	60.0*	45.3*	1.8	48.2*	-8.2	17.8	18.9	41.2*
CCC(C)n1c(/C=C/c2ccccc2)nc2ccccc21 (stereo not drawn)	53.1*	-2.8	45.4*	3.2	43.7*	-10.7	35.4*	22.6	50.2*
O=C1Nc2ccccc2/C1=N\c1sc2c(c1C(=O)Nc1ccccc1)CCCC2	24.2	4.3	16.0	0.6	8.3	-30.7	·	·	·
CC(=O)c1ccc(Oc2ccc(C(C)=O)cc2)cc1	18.4	-2.6	-8.0	1.4	2.3	-4.8	·	·	·
CCC(C)(C)C1CCc2[nH]nc(C(=O)NCCCNC(=O)OC(C)(C)C)c2C1 (stereo not drawn)	16.8	·	-2.5	-1.3	17.3	16.0	·	·	·
CCOC(=O)C1=C(C)N=c2s/c(=C/c3ccc(OCC(=O)O)c(OC)c3)c(=O)n2C1c1ccc(Cl)cc1 (stereo not drawn)	50.1*	51.6*	55.8*	-4.7	31.0	-21.0	46.0*	·	53.0*
CN1CCN(C(=O)Cn2c(=O)oc3cc(S(=O)(=O)NCc4ccccc4)ccc32)CC1	-11.2	·	-4.0	1.9	3.0	-13.7	·	·	·
CN(C)CCN(C(=O)c1cc(Cl)sc1Cl)c1nc2ccc(F)cc2s1	7.1	-15.4	7.8	-0.8	5.2	-39.5	·	·	·
SMILES	tim23-1 inh	SKKanGAS inh	tim10-1 inh	V-ATPase pHluor	TIM10 inh	PfHsp90 set2	tim10-1 conf	TIM10 conf	tim23-1 conf
Oc1c(Br)cc(Br)cc1C=Nc1cccc2ncccc12	83.1*	24.3	55.0*	-11.2	-5.3	-5.2	40.9*	·	85.8*
Cc1ccc(NC(=O)CN2CCOCC2)cc1C	-6.1	-1.1	-7.6	1.1	-11.8	6.7	·	·	·
O=C(Nc1ccc(Cl)cc1)C(Cl)C(=O)c1ccccc1 (stereo not drawn)	69.5*	-3.5	55.2*	1.7	59.5*	70.5	55.6*	80.6*	76.5*
Cc1ccc(C(=O)Sc2cccccc2=O)cc1	89.3*	37.3	74.1*	7.1	73.2*	104.0*	76.8*	89.3*	-27.8
C/C(=C\C(=O)OCC(=O)NCc1ccccc1)C(=O)OCC(=O)NCc1ccccc1	-8.5	-6.3	16.9	-0.2	0.0	15.1	·	·	·
Cc1cc(C)cc(OC(=O)CS(=O)c2ccc(C(F)(F)F)cc2[N+](=O)[O-])c1 (stereo not drawn)	65.6*	10.8	50.8*	1.7	30.7	-46.1	27.8*	·	68.0*
CCCCc1ccc(/C=C2\C(=O)c3ccccc3C(O)=C2C(=O)OCC)cc1	50.1*	109.0*	64.1*	·	47.4*	·	55.1*	47.3*	58.8*
COc1cccc2cc(C(=O)CS(=O)(=O)c3ccc(C(C)(C)C)cc3)c(=O)oc12	52.3*	-0.1	47.9*	-1.0	30.6	5.1	16.8	·	54.4*
Cc1ccc(NC(=O)NCc2nc3ccccc3n2C)cc1	13.9	-0.2	6.6	2.9	23.0	-8.0	·	·	·
Cc1ccc(C)c(N2CCN(C(=O)c3ccc4nsnc4c3)CC2)c1	61.0*	4.7	56.6*	1.0	28.2	-11.3	25.9	·	47.2*
C=CCOC(=O)C(C#N)c1nc2ccccc2nc1N1CCN(Cc2ccccc2)CC1 (stereo not drawn)	50.3*	·	46.5*	-5.6	36.1	1.2	36.4*	·	43.5*
CCN1C(=O)[C@H]2[C@@H](c3ccc(C(F)(F)F)cc3)N[C@]3(CCCN(Cc4ccco4)C3=O)[C@H]2C1=O	·	·	·	1.9	·	·	·	·	·
COC(=O)c1ccccc1-c1ccc(/C=N/NC(=O)c2cc3ccccc3o2)o1	46.1	9.4	7.6	0.3	24.9	·	·	·	·
O=C(NNC(=O)C1CC=CCC1)c1ccccc1Cl (stereo not drawn)	6.3	-2.1	-5.8	-2.4	14.5	-3.0	·	·	·
Cc1ccc(-c2nc(N/N=C/c3cccnc3)c3ccccc3n2)cc1	84.3*	15.3	75.8*	2.8	66.2*	16.9	73.9*	59.0*	85.2*

Assay outcomes (PubChem BioAssay)
